These results are taken from PubChem BioAssay (EPA / NIEHS).

Activity calls are given as the source filed them. Rule for the calls: active = hit-call score of the fitted dose curve at least 0.9, where 1 is the maximum; inactive = score below 0.9.

One may read the AC50 as the concentration giving half of the maximal activity seen.

What all share (conditions): mRNA level, 48 h; actives raise or lower the signal
Read-out in test [1]: HGF (gene 3082)
The test is described as follows: LTEA_HepaRG_HGF: Life Technologies and Expression Analysis (LTEA) Assay for Hepatocyte Growth Facto (HGF) using HepaRG (AID 2283505). An outline of the steps:
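Gain or loss of HGF mRNA in human HepaRG liver cells after 48 h chemical exposure; eight concentrations up to 100 uM with 0.5% DMSO vehicle, quantified by TaqMan qRT-PCR.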

Read-out in test [2]: Insulin Like Growth Factor 1 (IGF1), IGF1 (gene 3479)
As to the kind of experiment: LTEA_HepaRG_IGF1: Life Technologies and Expression Analysis (LTEA) Assay for Insulin Like Growth Factor 1 (IGF1) using HepaRG (AID 2283506). In a few lines: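 qRT-PCR readout of IGF1 mRNA, normalized to three housekeeping genes, after 48 h chemical exposure of HepaRG cells. Concentrations: 8-point half-log series, top 100 uM, 0.5% DMSO vehicle. Gain or loss fitted against DMSO baseline.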

Read-out in test [3]: Intercellular Adhesion Molecule 1 (ICAM1), ICAM1 (gene 3383)
The test is described as follows: LTEA_HepaRG_ICAM1: Life Technologies and Expression Analysis (LTEA) Assay for Intercellular Adhesion Molecule 1 (ICAM1) using HepaRG (AID 2283507). An outline of the steps:
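Gain or loss of transcript in HepaRG hepatic cells is quantified by qRT-PCR after 48 h chemical exposure (up to 100 uM, half-log steps), with DMSO as baseline.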

Read-out in test [4]: Insulin-like growth factor-binding protein 1 (IGFBP1), IGFBP1 (gene 3484)
The test is described as follows: LTEA_HepaRG_IGFBP1: Life Technologies and Expression Analysis (LTEA) Assay for Insulin-like growth factor-binding protein 1 (IGFBP1) using HepaRG (AID 2283508). An outline of the steps:
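mRNA induction or loss was quantified by qRT-PCR after 48 h chemical exposure of human HepaRG cells, with 0.5% DMSO as vehicle and baseline. Concentration-response over eight points up to 100 uM.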

Read-out in test [5]: Interleukin 6 (IL6), IL6 (gene 3569)
As to the kind of experiment: LTEA_HepaRG_IL6: Life Technologies and Expression Analysis (LTEA) Assay for Interleukin 6 (IL6) using HepaRG (AID 2283509). In a few lines:
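qRT-PCR read-out of IL6 transcript, normalized to three housekeeping genes, after 48 h chemical exposure of HepaRG cells; 8-point half-log series, top 100 uM, 0.5% DMSO vehicle. Bidirectional curve fitting against DMSO baseline.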

Read-out in test [6]: Interleukin 6 Receptor (IL6R), IL6R (gene 3570)
As to the kind of experiment: LTEA_HepaRG_IL6R: Life Technologies and Expression Analysis (LTEA) Assay for Interleukin 6 Receptor (IL6R) using HepaRG (AID 2283510).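 For AC50: differentiated human HepaRG liver cells in serum-free induction medium; TaqMan qRT-PCR signal normalized to ACTB GAPDH and POLR2A housekeeping genes.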 An outline of the steps: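 HepaRG, 48 h exposure, 8-pt half-log series, top 100 uM, 0.5% DMSO vehicle, duplicates. Read-out: TaqMan qRT-PCR of IL6R transcript, housekeeping-gene normalized. Gain or loss fitted relative to DMSO baseline.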

Read-out in test [7]: Potassium channel subfamily K member 1 (KCNK1), KCNK1 (gene 3775)
As to the kind of experiment: LTEA_HepaRG_KCNK1: Life Technologies and Expression Analysis (LTEA) Assay for Potassium channel subfamily K member 1 (KCNK1) using HepaRG (AID 2283511). In a few lines:
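HepaRG, 48 h exposure, 8-pt half-log series top 100 uM, 0.5% DMSO vehicle, duplicates. Readout: KCNK1 transcript by qRT-PCR (Fluidigm array), housekeeping-normalized; bidirectional curve fit relative to DMSO baseline.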

Read-out in test [8]: Keratin 19 (KRT19), KRT19 (gene 3880)
As to the kind of experiment: LTEA_HepaRG_KRT19: Life Technologies and Expression Analysis (LTEA) Assay for Keratin 19 (KRT19) using HepaRG (AID 2283512). An outline of the steps:
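Gene-expression endpoint in the human liver line HepaRG after 48 h exposure to up to 100 uM test chemical with 0.5% DMSO vehicle; KRT19 mRNA by qRT-PCR, analyzed bidirectionally versus DMSO.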

Read-out in test [9]: JUN Transcription Factor, JUN (gene 3725)
The test is described as follows: LTEA_HepaRG_JUN: Life Technologies and Expression Analysis (LTEA) Assay for JUN Transcription Factor using HepaRG (AID 2283513). In a few lines:
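HepaRG, 48 h exposure, 8-pt half-log series top 100 uM, 0.5% DMSO, duplicate. JUN mRNA by qRT-PCR (Fluidigm), housekeeping-normalized (ACTB/GAPDH/POLR2A); bidirectional curve fit vs DMSO baseline.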

Read-out in test [10]: Lipase C (LIPC), LIPC (gene 3990)
As to the kind of experiment: LTEA_HepaRG_LIPC: Life Technologies and Expression Analysis (LTEA) Assay for Lipase C (LIPC) using HepaRG (AID 2283514). In a few lines: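 HepaRG, 48 h exposure, 8-pt half-log series from 100 uM in 0.5% DMSO, duplicates. Readout: LIPC mRNA by Fluidigm qRT-PCR, housekeeping-normalized (ACTB/GAPDH/POLR2A). Gain or loss fitted bidirectionally against DMSO baseline.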

In the case of `CCNc1nc(Cl)nc(NCC)n1`, the outcome in [1], in [2], in test [3], in test [4], in test [5] and in test [6] was inactive. The call in test [7], in test [8], in test [9] and in test [10] was inactive.
In the case of `CCCCC(CC)COC(=O)c1ccccc1C(=O)OCC(CC)CCCC` (stereo not given), the compound was called inactive in test [1], in [2], in test [3], in test [4], in test [5] and in test [6]. In addition, the outcome in test [7], in test [8] and in test [9] was inactive.
For `O=C(O)COc1nc(Cl)c(Cl)cc1Cl`, the result in test [1], in [2], in [3], in [4], in test [5] and in [6] was inactive. Moreover, the call in test [7], in test [8] and in test [9] was inactive.
As to `CN(C)C(=S)SSC(=S)N(C)C`, the result in test [1], in [2], in test [3], in [4], in test [5] and in test [6] was inactive. Also, the call in test [7], in [8], in test [9] and in test [10] was inactive.
With `COc1cnc(OC)n2nc(NS(=O)(=O)c3c(OCC(F)F)cccc3C(F)(F)F)nc12`, the result in test [1], in [3], in test [4], in test [5], in [6] and in [7] was inactive. Also, the outcome in [8], in test [9] and in test [10] was inactive. In addition, in test [2], the AC50 is 10.3 µM (active).
Turning to `Fc1ccc(Oc2ccnc3cc(Cl)cc(Cl)c23)cc1`, the result in test [1], in test [3], in test [7] and in [9] was inactive. Also, the AC50 in [2] is 50 µM (active); in test [4] it was 57.2 µM (active); in test [5], 77.4 µM (active); in [8], 50 µM (active).
In the case of `CCNc1nc(Cl)nc(NC(C)C)n1`, the outcome in test [1], in [3], in [4], in [5], in [6] and in test [7] was inactive. For the same compound, the outcome in test [9] was inactive. In addition, the values for the AC50 in test [2] and in test [8] were 50 µM (active) and 26.1 µM (active), respectively.
`N#Cc1cc(Br)c(O)c(Br)c1`: the AC50 in test [1] is 23.9 µM (active); in test [2] it was 17.4 µM (active); in test [3] it was 69.9 µM (active); in [4] it was 19.3 µM (active); in test [5] it was 34.5 µM (active); in test [6], 19.4 µM (active). Further, the half-maximal activity concentration (AC50) is 25.6 µM (active) in test [8] and 24.2 µM (active) in test [9]. Also, the compound was classed as inactive in test [7].
Turning to `C=CC1(C)OC(=O)N(c2cc(Cl)cc(Cl)c2)C1=O` (stereo not given), the result in [1], in test [2], in [3], in test [4], in test [5] and in test [6] was inactive. Besides, the compound was classed as inactive in [7], in [8] and in test [9].
With `COC(=O)C=C(C)OP(=O)(OC)OC`, the call in test [1], in [2], in test [3], in [4], in test [5] and in test [6] was inactive. For the same compound, the result in [7], in [8], in [9] and in test [10] was inactive.
In the case of `Cc1ccc(-c2c(Cl)nc(C#N)n2S(=O)(=O)N(C)C)cc1`, the concentration at half-maximal activity (AC50) in test [1] is 86 µM (active); in test [2] it was 50 µM (active); in test [4], 13.6 µM (active); in test [5], 13.2 µM (active); in [7] it was 50 µM (active); in [8], 22.3 µM (active). The outcome in test [3], in test [6] and in test [9] was inactive.
With `O=C(O)c1nc(Cl)ccc1Cl`, the compound was called inactive in test [1], in [2], in [3], in test [4], in test [5] and in test [6]. For the same compound, the call in test [7], in test [8], in [9] and in test [10] was inactive.
`CCOc1cc(Oc2ccc(C(F)(F)F)cc2Cl)ccc1[N+](=O)[O-]`: the AC50 in [2] is 50 µM (active); in [3], 50 µM (active); in test [4], 68.8 µM (active); in [7], 30 µM (active); in [8], 33.8 µM (active). In addition, the call in [5], in test [6] and in [9] was inactive.
